Source: the supplement of paper PMC11732987, “Enantioselective OTUD7B fragment discovery through chemoproteomics screening and high-throughput optimisation” (Communications Chemistry, 2025)

Experiments:
Assay in all cases: log2 ratio of Biotin-Ahx-Ub-VS probe labelling (fragment/DMSO); higher = less target engagement (more negative = stronger competition), active = hit call of the paper (q ≤ 0.05, log2 ratio ≤ -1)
Details in all cases: compound concentration: 200 uM; treatment time: 3 h
[1] = biological target: T1, USP42 (UniProt Q9H9J4)
T1 sequence (whole entry): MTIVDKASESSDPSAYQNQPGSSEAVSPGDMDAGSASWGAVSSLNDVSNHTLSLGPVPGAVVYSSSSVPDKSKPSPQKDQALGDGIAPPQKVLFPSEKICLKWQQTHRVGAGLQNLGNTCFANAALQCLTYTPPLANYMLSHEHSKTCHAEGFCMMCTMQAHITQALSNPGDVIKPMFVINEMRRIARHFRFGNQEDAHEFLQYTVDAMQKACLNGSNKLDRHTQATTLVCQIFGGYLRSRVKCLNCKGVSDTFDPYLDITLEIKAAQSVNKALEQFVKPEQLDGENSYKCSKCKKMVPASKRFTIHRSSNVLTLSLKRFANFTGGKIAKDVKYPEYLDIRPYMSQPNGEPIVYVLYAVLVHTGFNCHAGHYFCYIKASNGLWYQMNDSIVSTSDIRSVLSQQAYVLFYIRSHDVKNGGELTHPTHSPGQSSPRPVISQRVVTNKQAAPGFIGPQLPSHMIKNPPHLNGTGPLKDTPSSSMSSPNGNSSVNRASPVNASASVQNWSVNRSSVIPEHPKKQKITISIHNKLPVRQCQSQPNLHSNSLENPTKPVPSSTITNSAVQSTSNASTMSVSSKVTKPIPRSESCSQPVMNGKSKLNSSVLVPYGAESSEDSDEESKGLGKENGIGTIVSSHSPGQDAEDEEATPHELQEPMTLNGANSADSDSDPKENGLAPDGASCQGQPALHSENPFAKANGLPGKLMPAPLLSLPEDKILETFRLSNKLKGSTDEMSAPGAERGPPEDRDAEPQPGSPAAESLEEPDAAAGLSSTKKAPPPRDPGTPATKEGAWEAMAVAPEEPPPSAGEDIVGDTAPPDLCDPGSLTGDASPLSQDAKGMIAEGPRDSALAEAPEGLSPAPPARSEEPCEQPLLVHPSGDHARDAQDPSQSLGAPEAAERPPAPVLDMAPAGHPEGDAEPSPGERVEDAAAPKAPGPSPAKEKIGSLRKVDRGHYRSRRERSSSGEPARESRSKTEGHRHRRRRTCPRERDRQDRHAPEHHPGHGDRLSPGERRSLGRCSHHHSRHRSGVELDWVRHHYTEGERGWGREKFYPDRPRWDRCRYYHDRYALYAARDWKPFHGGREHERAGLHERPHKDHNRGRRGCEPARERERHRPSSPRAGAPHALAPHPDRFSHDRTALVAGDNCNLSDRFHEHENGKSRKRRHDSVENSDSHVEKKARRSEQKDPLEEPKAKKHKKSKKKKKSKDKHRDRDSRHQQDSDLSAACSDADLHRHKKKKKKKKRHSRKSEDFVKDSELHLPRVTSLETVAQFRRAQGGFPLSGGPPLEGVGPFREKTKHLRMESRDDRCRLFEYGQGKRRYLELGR
Outline: (§1)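 Triplicate samples of HEK293T lysate, 495 µg each, received fragment at 200 µM or vehicle for 3 h, followed by Biotin-Ahx-Ub-VS (0.5 µM final) for 1 h. After NeutrAvidin enrichment of labelled DUBs and LysC/trypsin digestion, peptides were run by diaPASEF LC-MS/MS. The values are average log2 fragment/vehicle ratios from global-median-normalised Spectronaut label-free quantities, tested by unpaired t-test on proteins having ≥2 unique peptides.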

[2] = biological target: USP46 (UniProt P62068)
Chain of USP46 (P62068 whole entry): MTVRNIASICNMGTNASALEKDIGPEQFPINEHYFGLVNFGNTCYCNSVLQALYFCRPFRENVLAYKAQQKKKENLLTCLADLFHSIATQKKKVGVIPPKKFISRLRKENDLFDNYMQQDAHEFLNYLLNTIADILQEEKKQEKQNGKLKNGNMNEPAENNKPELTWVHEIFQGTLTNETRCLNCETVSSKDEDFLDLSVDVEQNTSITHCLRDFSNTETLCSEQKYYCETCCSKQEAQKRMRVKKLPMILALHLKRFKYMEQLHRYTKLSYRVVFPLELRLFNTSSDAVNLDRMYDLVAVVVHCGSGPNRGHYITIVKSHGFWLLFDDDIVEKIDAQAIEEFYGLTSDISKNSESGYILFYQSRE
Outline: as §1

[3] = biological target: T2, USP47 (UniProt Q96K76)
T2 sequence (whole entry): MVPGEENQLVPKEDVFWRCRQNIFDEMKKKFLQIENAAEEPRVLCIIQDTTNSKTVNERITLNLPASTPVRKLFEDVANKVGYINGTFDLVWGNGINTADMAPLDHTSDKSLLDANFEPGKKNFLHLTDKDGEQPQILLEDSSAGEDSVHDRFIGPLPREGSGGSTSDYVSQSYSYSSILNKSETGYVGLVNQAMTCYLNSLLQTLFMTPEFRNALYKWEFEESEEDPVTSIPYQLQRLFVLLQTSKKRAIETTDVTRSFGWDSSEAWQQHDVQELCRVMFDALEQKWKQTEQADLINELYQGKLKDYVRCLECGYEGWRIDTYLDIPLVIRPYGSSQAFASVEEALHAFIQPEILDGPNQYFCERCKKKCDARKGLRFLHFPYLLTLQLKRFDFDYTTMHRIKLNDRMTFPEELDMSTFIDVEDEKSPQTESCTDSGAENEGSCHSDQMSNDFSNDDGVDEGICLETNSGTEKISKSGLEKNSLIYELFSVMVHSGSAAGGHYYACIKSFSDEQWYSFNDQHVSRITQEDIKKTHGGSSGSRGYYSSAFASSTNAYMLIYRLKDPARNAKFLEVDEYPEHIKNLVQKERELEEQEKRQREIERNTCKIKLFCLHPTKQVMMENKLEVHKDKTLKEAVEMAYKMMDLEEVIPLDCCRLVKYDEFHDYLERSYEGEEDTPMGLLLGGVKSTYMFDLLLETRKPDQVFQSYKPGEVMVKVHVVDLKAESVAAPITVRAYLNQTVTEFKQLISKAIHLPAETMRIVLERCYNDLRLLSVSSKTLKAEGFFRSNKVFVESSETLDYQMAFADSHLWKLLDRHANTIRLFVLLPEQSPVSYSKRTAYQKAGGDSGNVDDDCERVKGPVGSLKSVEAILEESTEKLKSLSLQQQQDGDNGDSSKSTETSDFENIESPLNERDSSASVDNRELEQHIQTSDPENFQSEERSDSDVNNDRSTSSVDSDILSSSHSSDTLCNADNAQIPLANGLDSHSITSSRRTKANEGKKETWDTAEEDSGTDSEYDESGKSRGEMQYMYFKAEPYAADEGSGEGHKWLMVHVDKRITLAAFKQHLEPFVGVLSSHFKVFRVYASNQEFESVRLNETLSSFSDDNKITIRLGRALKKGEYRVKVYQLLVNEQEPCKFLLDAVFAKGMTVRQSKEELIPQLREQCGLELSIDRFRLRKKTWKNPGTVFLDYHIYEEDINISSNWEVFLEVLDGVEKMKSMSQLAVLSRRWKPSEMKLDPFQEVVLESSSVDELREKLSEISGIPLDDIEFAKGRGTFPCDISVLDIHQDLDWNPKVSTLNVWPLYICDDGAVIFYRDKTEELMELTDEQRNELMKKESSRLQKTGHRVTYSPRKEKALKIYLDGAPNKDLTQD
Outline: as §1

[4] = biological target: T3, USP48 (UniProt Q86UV5)
T3 sequence (whole entry): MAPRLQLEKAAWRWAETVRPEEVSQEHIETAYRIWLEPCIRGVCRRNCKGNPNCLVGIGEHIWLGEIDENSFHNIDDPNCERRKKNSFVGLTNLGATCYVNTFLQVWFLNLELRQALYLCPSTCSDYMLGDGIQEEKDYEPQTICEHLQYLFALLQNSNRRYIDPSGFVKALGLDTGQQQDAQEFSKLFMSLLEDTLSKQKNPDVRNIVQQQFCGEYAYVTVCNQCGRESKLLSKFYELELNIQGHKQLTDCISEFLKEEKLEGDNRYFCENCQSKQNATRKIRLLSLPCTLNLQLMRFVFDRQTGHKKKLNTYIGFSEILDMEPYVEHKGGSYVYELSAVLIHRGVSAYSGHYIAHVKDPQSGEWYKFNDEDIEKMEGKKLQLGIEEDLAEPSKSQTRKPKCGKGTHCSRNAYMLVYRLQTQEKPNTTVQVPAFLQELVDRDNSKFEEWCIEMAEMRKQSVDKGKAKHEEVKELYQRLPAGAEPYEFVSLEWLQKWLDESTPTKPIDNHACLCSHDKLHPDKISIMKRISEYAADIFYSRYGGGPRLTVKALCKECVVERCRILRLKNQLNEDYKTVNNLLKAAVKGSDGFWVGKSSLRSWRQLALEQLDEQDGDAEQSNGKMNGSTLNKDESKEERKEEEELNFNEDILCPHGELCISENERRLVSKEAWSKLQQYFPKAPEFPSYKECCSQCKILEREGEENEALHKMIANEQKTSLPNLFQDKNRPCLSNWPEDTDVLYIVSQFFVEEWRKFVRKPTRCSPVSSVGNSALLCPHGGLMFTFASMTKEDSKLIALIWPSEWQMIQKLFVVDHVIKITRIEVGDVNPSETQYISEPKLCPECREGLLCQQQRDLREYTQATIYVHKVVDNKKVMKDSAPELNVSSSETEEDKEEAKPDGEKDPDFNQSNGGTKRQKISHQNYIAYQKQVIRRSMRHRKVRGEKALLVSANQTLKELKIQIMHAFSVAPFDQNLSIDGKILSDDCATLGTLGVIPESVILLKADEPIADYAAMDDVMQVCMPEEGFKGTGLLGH
Outline: as §1

[5] = biological target: T4, USP5 (UniProt P45974)
T4 sequence (whole entry): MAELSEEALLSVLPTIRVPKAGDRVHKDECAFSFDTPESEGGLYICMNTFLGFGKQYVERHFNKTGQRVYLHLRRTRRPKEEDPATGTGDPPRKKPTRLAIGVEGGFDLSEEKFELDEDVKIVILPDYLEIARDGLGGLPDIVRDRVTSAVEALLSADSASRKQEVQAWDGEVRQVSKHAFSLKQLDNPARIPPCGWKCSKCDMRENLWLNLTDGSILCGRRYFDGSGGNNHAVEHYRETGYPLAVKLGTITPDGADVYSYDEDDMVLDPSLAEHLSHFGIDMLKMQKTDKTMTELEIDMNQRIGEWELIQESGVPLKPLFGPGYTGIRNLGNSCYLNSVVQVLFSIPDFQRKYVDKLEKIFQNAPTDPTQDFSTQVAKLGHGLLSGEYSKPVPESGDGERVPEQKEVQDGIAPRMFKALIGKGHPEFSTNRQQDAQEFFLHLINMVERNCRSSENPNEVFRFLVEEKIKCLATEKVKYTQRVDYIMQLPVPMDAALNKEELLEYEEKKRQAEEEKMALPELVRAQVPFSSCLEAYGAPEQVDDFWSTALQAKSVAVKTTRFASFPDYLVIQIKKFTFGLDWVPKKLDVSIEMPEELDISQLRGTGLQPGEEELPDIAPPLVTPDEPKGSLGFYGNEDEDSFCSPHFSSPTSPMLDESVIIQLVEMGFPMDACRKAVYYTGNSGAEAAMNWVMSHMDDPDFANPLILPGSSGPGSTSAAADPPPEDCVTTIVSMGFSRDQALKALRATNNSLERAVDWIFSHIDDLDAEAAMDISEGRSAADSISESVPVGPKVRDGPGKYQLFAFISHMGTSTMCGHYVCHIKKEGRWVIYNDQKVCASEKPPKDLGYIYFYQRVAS
Outline: as §1

[6] = biological target: USP54 (UniProt Q70EL1)
Chain of USP54 (Q70EL1 whole entry): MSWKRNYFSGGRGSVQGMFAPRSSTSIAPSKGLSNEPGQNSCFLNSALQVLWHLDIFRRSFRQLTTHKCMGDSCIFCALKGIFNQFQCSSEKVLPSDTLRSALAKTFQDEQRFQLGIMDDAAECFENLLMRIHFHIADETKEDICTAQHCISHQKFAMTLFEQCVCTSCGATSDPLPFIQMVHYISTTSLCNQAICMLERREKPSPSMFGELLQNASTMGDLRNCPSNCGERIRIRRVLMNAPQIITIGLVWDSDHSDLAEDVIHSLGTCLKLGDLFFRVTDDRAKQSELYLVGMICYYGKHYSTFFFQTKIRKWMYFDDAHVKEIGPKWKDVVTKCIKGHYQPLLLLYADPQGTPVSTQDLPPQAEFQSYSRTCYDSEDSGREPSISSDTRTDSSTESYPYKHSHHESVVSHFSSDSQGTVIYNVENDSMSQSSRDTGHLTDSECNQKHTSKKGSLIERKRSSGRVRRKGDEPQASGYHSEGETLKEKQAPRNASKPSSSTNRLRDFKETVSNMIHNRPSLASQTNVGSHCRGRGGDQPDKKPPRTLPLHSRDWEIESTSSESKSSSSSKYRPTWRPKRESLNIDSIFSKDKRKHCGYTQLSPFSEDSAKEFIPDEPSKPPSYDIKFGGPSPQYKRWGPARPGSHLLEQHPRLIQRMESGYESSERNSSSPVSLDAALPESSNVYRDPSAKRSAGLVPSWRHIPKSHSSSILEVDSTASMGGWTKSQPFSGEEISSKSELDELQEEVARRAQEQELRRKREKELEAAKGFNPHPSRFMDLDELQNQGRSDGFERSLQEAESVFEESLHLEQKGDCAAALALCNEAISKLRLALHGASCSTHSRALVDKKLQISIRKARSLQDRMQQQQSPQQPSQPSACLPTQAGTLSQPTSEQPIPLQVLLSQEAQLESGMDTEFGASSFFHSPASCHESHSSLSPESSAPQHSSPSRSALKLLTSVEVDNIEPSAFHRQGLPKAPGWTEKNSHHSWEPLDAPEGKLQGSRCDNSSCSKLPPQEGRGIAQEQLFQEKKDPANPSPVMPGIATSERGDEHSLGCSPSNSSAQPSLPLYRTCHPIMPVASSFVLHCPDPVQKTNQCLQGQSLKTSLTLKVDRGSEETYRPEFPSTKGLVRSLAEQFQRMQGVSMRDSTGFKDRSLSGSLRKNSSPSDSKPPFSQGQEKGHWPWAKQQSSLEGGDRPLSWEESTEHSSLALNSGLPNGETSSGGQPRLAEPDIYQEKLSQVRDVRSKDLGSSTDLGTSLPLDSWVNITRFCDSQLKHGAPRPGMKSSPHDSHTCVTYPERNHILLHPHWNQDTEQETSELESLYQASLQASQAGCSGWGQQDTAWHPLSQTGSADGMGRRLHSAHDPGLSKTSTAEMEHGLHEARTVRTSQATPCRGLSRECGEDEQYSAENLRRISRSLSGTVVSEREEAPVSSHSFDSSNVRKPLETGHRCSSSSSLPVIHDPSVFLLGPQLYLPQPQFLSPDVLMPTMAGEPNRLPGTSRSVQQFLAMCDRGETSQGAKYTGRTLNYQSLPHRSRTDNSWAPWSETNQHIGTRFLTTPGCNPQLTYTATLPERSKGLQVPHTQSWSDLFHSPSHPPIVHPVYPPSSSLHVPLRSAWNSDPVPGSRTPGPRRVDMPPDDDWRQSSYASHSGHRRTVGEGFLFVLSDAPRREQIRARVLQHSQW
Outline: as §1

[7] = biological target: USP7 (UniProt Q93009)
Chain of USP7 (Q93009 whole entry, looked up): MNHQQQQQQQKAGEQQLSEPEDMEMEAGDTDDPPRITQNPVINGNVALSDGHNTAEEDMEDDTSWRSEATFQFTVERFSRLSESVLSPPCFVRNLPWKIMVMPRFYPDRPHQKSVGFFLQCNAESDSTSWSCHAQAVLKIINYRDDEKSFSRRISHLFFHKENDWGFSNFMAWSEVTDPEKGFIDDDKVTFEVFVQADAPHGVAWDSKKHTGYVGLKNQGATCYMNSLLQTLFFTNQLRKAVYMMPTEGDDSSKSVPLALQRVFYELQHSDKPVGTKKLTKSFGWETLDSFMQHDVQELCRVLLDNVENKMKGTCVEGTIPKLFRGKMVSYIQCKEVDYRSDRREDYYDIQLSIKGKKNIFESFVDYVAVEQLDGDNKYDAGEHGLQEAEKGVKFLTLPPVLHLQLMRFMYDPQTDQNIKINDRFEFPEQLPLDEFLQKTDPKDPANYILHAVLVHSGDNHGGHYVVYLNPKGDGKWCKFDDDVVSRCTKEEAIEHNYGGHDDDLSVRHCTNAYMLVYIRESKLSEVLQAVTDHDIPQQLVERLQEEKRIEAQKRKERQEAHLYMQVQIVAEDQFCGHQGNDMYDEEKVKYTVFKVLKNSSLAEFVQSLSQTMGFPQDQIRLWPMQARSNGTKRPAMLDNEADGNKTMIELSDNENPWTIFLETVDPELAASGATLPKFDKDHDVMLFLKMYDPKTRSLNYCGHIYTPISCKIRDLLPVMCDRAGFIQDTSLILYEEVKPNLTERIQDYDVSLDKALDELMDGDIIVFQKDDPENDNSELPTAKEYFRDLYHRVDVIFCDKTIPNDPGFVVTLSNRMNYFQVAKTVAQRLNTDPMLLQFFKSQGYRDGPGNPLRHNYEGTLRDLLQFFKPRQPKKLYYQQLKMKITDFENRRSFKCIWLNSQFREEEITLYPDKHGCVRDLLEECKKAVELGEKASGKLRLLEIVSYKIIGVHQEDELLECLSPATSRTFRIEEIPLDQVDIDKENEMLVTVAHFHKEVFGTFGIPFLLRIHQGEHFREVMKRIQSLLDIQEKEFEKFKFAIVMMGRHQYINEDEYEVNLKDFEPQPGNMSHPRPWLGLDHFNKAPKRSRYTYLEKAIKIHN
Outline: as §1

[8] = biological target: T5, USP8 (UniProt P40818)
T5 sequence (whole entry): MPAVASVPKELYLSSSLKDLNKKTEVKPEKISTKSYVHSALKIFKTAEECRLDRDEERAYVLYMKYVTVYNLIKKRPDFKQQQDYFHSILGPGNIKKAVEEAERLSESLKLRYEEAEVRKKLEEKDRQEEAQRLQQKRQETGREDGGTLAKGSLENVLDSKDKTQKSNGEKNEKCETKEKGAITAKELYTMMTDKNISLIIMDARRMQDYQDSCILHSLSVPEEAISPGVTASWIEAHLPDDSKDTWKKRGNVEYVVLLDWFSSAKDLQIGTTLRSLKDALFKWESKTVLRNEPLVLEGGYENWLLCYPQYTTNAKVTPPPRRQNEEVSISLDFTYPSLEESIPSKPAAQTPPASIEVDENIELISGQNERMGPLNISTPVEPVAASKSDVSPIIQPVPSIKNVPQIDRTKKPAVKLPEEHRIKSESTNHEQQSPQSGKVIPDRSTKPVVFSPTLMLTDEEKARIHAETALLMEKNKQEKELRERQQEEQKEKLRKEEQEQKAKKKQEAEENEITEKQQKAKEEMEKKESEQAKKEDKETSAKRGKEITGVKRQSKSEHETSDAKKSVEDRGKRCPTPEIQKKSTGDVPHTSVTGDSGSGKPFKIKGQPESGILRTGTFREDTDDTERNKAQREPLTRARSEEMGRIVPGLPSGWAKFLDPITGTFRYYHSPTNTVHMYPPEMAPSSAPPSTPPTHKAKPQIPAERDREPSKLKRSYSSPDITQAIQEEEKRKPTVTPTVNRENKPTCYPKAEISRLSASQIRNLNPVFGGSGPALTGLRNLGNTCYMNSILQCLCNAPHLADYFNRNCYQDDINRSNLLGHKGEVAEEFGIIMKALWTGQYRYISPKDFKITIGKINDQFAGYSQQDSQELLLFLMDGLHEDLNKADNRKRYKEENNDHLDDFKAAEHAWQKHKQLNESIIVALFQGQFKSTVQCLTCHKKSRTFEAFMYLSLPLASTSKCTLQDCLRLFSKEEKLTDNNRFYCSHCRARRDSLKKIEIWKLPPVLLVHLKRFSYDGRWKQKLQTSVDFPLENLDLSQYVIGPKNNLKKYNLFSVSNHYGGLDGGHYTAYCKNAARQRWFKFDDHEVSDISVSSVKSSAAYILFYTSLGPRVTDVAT
Outline: as §1

[9] = biological target: USP9X (UniProt Q93008)
Outline: as §1

[10] = biological target: UniProt O00487
Chain of UniProt O00487 (O00487 whole entry): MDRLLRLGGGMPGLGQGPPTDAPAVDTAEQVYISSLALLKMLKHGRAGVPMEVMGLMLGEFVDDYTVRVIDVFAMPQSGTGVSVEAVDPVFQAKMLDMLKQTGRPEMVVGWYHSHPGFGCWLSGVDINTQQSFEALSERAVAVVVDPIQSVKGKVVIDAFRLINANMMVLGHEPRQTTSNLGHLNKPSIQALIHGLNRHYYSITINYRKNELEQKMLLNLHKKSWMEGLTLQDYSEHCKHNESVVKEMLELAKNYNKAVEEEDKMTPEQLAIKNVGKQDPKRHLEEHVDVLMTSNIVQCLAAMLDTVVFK
Outline: as §1

Measured: log2 ratio of Biotin-Ahx-Ub-VS probe labelling

O=C(CCl)NC1(c2ccc3c(c2)OCCO3)CCCC1
inactive: [1] -0.0517 | [2] -0.105 | [3] -0.898 | [4] -0.261 | [5] 0.179 | [6] 1.09 | [7] -0.305 | [8] -0.374 | [9] -0.378 | [10] -0.176
